Source: PubChem BioAssay
DRV1 agonist = qHTS for Agonists of Human Resolvin D1 Receptor DRV1; AID 1346428, 2018; 48,000 compounds, 2.5% hits; activation, % at 76.9 µM; CHO-K1 GPR32 beta-arrestin PathHunter luminescence, 90 min; zero percent set by DMSO-only wells; Probable G-protein coupled receptor 32 (Homo sapiens), O75388;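 active means activation of at least 60% and not above a set upper limit, about 1 call in 100 departs from these limits; inconclusive means activation of 40% to 60%, or above that upper limit; inactive means activation under 40%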
Target sequence (O75388 whole entry, looked up): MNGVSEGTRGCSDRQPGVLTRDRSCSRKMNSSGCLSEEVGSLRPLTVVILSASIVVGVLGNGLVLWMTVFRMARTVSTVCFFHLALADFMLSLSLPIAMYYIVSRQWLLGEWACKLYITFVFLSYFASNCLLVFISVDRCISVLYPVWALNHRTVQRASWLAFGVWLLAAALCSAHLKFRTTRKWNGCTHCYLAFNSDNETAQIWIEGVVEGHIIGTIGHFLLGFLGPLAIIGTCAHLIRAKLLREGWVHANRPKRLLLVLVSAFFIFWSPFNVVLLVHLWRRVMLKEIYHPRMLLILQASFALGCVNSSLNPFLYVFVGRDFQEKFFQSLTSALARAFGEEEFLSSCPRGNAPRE
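Readings come from a cell-based beta-arrestin complementation format: CHO-K1 GPR32 stable cells (2,500/well) treated 90 min with compounds, then beta-Gal substrate added for 1 h before chemiluminescence imaging.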
HTT-AS promoter = Primary qHTS for Identification of Small Molecule Activators of Huntingtin-Antisense Promoter Activity. 48,000 compounds, 0.24% hits. HEK293 HTT-AS promoter firefly luciferase reporter, 24 h; response scale: percent change from vehicle, -100% = no light. Potency, µM (top dose mostly 57.5 µM), actives largely listed as activators; further: nearly all actives have a fitted effect of over 55% in size
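HEK293 luciferase promoter-reporter cells (2,500/well) plated 24 h, then compounds added at up to 57.5 uM final for 24 h at 37 °C. Firefly luminescence by Dual-Glo, normalized to vehicle (0%) and zero RLU (-100%).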
p53null 39C kill = qHTS Screen for Compounds that Selectively Target Cancer Cells with p53 Mutations: Cytotoxicity of p53 Null Cells at the Nonpermissive Temperature; AID 904, 2007; 55,000 compounds, 0.97% hits; Potency, µM (series often up to 46.1 µM), actives largely listed as cytotoxic; H1299 p53-null (neo) cells, 39C, ATPlite viability, 24 h; further: nearly all actives have a fitted effect of over 50% in size
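ATP-luminescence viability readout (ATPlite, 20 min RT) after 24 hr compound treatment at 39C of H1299-neo or H1299-p53A138V cells; titration up to 46 uM; normalized to DMSO and 100 uM tamoxifen; Hill-fit AC50.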
HTT promoter inh = Primary qHTS for Identification of Small Molecule Inhibitors of Huntingtin Promoter Activity. HEK293 HTT promoter firefly luciferase reporter, 24 h. Potency, µM (series often up to 57.5 µM), usual class: inhibitors. 48,000 compounds, 0.93% hits; further: nearly all actives have a fitted effect of over 50% in size
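Luminescence was read after Dual-Glo reagent and a 10 min room-temperature incubation. Values were normalized to vehicle (0% activity) and zero RLU (-100% activity). Reporter HEK293 cells had been exposed to compounds (up to 57.5 uM final) for 24 h.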
p53null 32C tox = qHTS Screen for Compounds that Selectively Target Cancer Cells with p53 Mutations: Cytotoxicity of p53 Null Cells at the Permissive Temperature; AID 903, 2007; Potency, µM (top dose mostly 46.1 µM), most hits filed as cytotoxic; 55,000 compounds, 0.62% hits; H1299-neo p53 null cells, ATP luminescence, 24 h, 32C; further: nearly all actives have a fitted effect of over 55% in size
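Cells lacking p53 (H1299-neo) are plated at 600 per well and allowed to settle overnight at 37C. Test compounds (up to 46 uM) are added and held 24 hours at 32C, then ATP is quantified by luminescence.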
A number is an active result; - = inactive; ? = inconclusive; . = no result shown; [ ] = remark or other dose. In the library only some 3.9% were active in any assay of this set; here they are far more common. Unless noted, the call rests on the fitted dose curve; in most records, active means well fitted curve in the direction sought with a large enough effect; inconclusive means small, poorly fitted or top-dose-only effect, or another doubt; inactive means no such curve, though single readings can be large; an effect the other way counts as inactive or inconclusive.

SMILES | DRV1 agonist | HTT-AS promoter | p53null 39C kill | HTT promoter inh | p53null 32C tox
CON=C(C(=O)N[C@@H]1C(=O)N2C(C(=O)O)=C(CSC(=O)c3ccco3)CS[C@H]12)c1csc(N)n1 | . | - | . | - | .
CCOc1ccc(OCC)c(NC(=O)C(NS(=O)(=O)c2ccc(Br)s2)c2ccccc2)c1 (configuration not stated) | 85 | - | - | - | -
COC(=O)C1=C(C)NC(COC(N)=O)=C(C(=O)OC(C)C)C1c1cccc(Cl)c1Cl (configuration not stated) | 86 | - | . | - | .
COC(=O)N[C@H](C(=O)N1CCC[C@@H]1c1ncc(-c2ccc(-c3ccc(-c4cnc([C@@H]5CCCN5C(=O)[C@@H](NC(=O)OC)C(C)C)[nH]4)cc3)cc2)[nH]1)C(C)C | . | - | . | - | .
CCOc1ccccc1CNC(=O)Cn1nc(N2CCN(c3ccccc3)CC2)ccc1=O | 61.3 | - | - | - | -
CCOc1ccc(C(=O)Nc2ccc(C(=O)OCc3cc(=O)n4c(C)csc4n3)cc2)cc1 | - | - | 13µM | ? | ?
CC(C)C(=O)OCc1cccc(OC(=O)[C@@H]2N3C(=O)[C@@H](NC(=O)Cc4ccccc4)[C@H]3SC2(C)C)c1 | - | - | . | - | .
COc1cccc(NC(=O)CSc2nnc(-c3cccc(OC)c3)o2)c1 | 78 | 14µM | 6.3µM | - | 16µM
CCOC(=O)c1cc(C)n(CC2CCC(C(=O)Nc3cccc(Cl)c3)CC2)c1C (configuration not stated) | - | - | - | ? | -
O=C1NC(=O)C(=Cc2ccc3nccnc3c2)S1 | . | ? | . | - | .
O=C(CSc1nnc(-c2ccccc2F)o1)Nc1ccccc1Cl | - | 2.2µM | 7.9µM | - | -
Cc1ccc2nc(-c3ccc(N4CCOCC4)cc3)c(Nc3ccccc3C)n2c1 | - | - | 5.01µM | - | ?
Cc1nn2c(=O)cc(COC(=O)c3cccc(NC(=O)COc4ccccc4C)c3)nc2s1 | - | - | - | 3.2µM | -
Cc1ccc(-c2nnn(CC(=O)NC3CCN(Cc4ccccc4)CC3)n2)cc1 | . | . | - | . | -
CCS(=O)(=O)c1ccc(OC)c(C(=O)OC)c1 | - | - | . | - | .
Cc1ccc(OCC(=O)Nc2ccc3c(c2)sc(=O)n3C)cc1 | 73 | - | ? | - | -
COc1ccccc1NC(=O)CSc1nnc(NC(=O)Nc2ccc(C)cc2)s1 | 78 | - | ? | ? | -
Cc1ccc(CCNc2ncnc3onc(C)c23)cc1 | 97 | - | - | ? | -
CC(C)(C)OC(=O)N1CCC(c2c(C(=O)NCCN3CCC(Cc4ccccc4)CC3)cnn2-c2ccccc2)CC1 | - | - | ? | - | -
CC(C)c1ccc(NC(=O)CCNS(=O)(=O)c2cccc3nsnc23)cc1 | 75.0 | - | - | - | -
CC1(C)CCC(CN2CCN(c3ccc(C(=O)NS(=O)(=O)c4ccc(NCC5CCOCC5)c([N+](=O)[O-])c4)c(Oc4cnc5[nH]ccc5c4)c3)CC2)=C(c2ccc(Cl)cc2)C1 | . | - | . | - | .
CCCCCNC(=O)N1CCC(CN(Cc2ccc(Cl)cc2)Cc2ccc([N+](=O)[O-])s2)C1 (configuration not stated) | . | - | . | - | .
Cc1ccc(Cl)cc1N1CCN(CCNC(=O)Nc2ccc(Cl)cc2)CC1 | 84 | ? | 20µM | - | ?
COc1ccc(CCN2CCC(CNC(=O)c3cnn(-c4ccccc4)c3C3CCN(C(=O)OC(C)(C)C)CC3)CC2)cc1 | - | - | - | - | -
COc1ccc(OC)c(NS(=O)(=O)c2ccc3c(c2)CCCN3C(=O)C2CCC2)c1 | - | - | - | ? | -
SMILES | DRV1 agonist | HTT-AS promoter | p53null 39C kill | HTT promoter inh | p53null 32C tox
Cc1nn2c(=O)cc(COC(=O)c3ccc(NC(=O)COc4ccccc4F)cc3)nc2s1 | 62 | - | - | - | -
NC(=O)NS(=O)(=O)c1ccc(Cl)cc1 | - | - | . | - | .
COc1ccccc1C(=O)OCc1cc(=O)n2c(C)csc2n1 | - | 11µM | ? | - | ?
Cc1ccc(Cn2cc(C(=O)c3ccc(C)cc3)c(=O)c3ccc(C)nc32)cc1 | - | - | - | - | -
CCOC(=O)c1cc(C)n(CC2CCC(C(=O)Nc3ccc(Cl)cc3)CC2)c1C (configuration not stated) | - | - | ? | 4µM | -
Cc1nc(Nc2ccc(Cl)cc2)cc(-c2ccccc2)n1 | 66.8 | ? | - | - | -
COc1ccc(C2N=C(N)Nc3nc4ccccc4n32)c(OC)c1OC (configuration not stated) | - | - | - | - | -
COCCN1C(=O)c2[nH]nc(-c3ccccc3O)c2C1c1ccc(Cl)c(Cl)c1 (configuration not stated) | - | - | 16µM | ? | -
Cc1ccc(C(=O)c2cn(Cc3c(F)cccc3Cl)c3nc(C)ccc3c2=O)cc1 | 82 | - | - | - | -
CCC(=O)N1c2ccccc2CC1C(=O)NCCN1CCN(c2cc(Cl)ccc2C)CC1 (configuration not stated) | 69 | - | - | - | -
CC(C)OCCCN1C(=O)c2[nH]nc(-c3ccccc3O)c2C1c1ccc(OCc2ccccc2)cc1 (configuration not stated) | - | - | 13µM | ? | -
Cc1ccccc1NC(=O)c1ccc2[nH]c(C)c(C)c2c1 | - | ? | ? | - | -
Cc1ccc(NC(=O)CCNS(=O)(=O)c2cccc3nsnc23)cc1 | - | - | - | - | -
CCc1nn2c(=O)cc(COC(=O)c3ccccc3)nc2s1 | - | 4µM | - | - | -
Fc1cc(-c2cccc3ncc(-c4cnn(C5CCNCC5)c4)nc23)cc(F)c1CN1CCOCC1 | . | - | . | - | .
Cc1ccc(C(=O)Nc2cc3cc(Cl)ccc3oc2=O)cc1 | 62 | - | - | - | -
Cc1ccc(C(=O)Nc2cccc(O)c2)cc1S(=O)(=O)N1CCCCCC1 | 82.3 | - | - | - | -
O=C(O)c1c(O)c(-c2ccccc2)nc2ccccc12 | ? | - | . | - | .
CCCN1C(=O)C(O)(CC(=O)c2ccc(C(C)C)cc2)c2ccccc21 (configuration not stated) | - | - | - | ? | -
COC(=O)c1cc(NC(=O)c2ccc3c(c2)NC(=O)c2ccccc2S3)cc(C(=O)OC)c1 | - | - | - | - | -
COc1ccc(NC(=O)CSc2nnc(-c3ccc(C)cc3)o2)cc1 | - | - | - | - | -
C[C@@H](Oc1ccc2[nH]nc(C=Cc3cnn(CCO)c3)c2c1)c1c(Cl)cncc1Cl | . | - | . | ? | .
